Experimental data from paper PMC9911399, “Two distinct binding modes provide the RNA-binding protein RbFox with extraordinary sequence specificity”.
Where a chain is given by its changes, count along the chain named. Whole data set: some 16,000 sequences, median “ka relative to ugcaugu” near 0.096, cut for the highest 2% near 0.35. For the sample, the highest values were picked, then their nearest neighbours and some sequences at random.

B1: UCUGGGU (DNA:RNA)
RNA: GGGAGACCGGAAUUCAGAUUGUCCUCUGGGUUUAAAUCCCGUCGUAGCCACCA
DNA 1: CAATCTGAATTCCGGTCTCCC
DNA 2: TGGTGGCTACGACGGGATT
B2: GUGGUUC (DNA:RNA)
RNA: B1 RNA with U25G, C26U, U27G, G29U, G30U, U31C
DNA 1: CAATCTGAATTCCGGTCTCCC
DNA 2: TGGTGGCTACGACGGGATT
B3: AGCGCCG (DNA:RNA)
RNA: B1 RNA with U25A, C26G, U27C, G29C, G30C, U31G
DNA 1: CAATCTGAATTCCGGTCTCCC
DNA 2: TGGTGGCTACGACGGGATT
B4: ACACACC (DNA:RNA)
RNA: B1 RNA with U25A, U27A, G28C, G29A, G30C, U31C
DNA 1: CAATCTGAATTCCGGTCTCCC
DNA 2: TGGTGGCTACGACGGGATT
B5: UGUGUAA (DNA:RNA)
RNA: B1 RNA with C26G, G29U, G30A, U31A
DNA 1: CAATCTGAATTCCGGTCTCCC
DNA 2: TGGTGGCTACGACGGGATT
B6: CAACCGG (DNA:RNA)
RNA: B1 RNA with U25C, C26A, U27A, G28C, G29C, U31G
DNA 1: CAATCTGAATTCCGGTCTCCC
DNA 2: TGGTGGCTACGACGGGATT
B7: CUACAAU (DNA:RNA)
RNA: B1 RNA with U25C, C26U, U27A, G28C, G29A, G30A
DNA 1: CAATCTGAATTCCGGTCTCCC
DNA 2: TGGTGGCTACGACGGGATT
B8: CGGCAAU (DNA:RNA)
RNA: B1 RNA with U25C, C26G, U27G, G28C, G29A, G30A
DNA 1: CAATCTGAATTCCGGTCTCCC
DNA 2: TGGTGGCTACGACGGGATT
B9: UUGGUUU (DNA:RNA)
RNA: B1 RNA with C26U, U27G, G29U, G30U
DNA 1: CAATCTGAATTCCGGTCTCCC
DNA 2: TGGTGGCTACGACGGGATT
B10: GUAUGUA (DNA:RNA)
RNA: B1 RNA with U25G, C26U, U27A, G28U, G30U, U31A
DNA 1: CAATCTGAATTCCGGTCTCCC
DNA 2: TGGTGGCTACGACGGGATT
B11: GUCCGUA (DNA:RNA)
RNA: B1 RNA with U25G, C26U, U27C, G28C, G30U, U31A
DNA 1: CAATCTGAATTCCGGTCTCCC
DNA 2: TGGTGGCTACGACGGGATT
B12: GGAUGUA (DNA:RNA)
RNA: B1 RNA with U25G, C26G, U27A, G28U, G30U, U31A
DNA 1: CAATCTGAATTCCGGTCTCCC
DNA 2: TGGTGGCTACGACGGGATT
B13: GAUUGUA (DNA:RNA)
RNA: B1 RNA with U25G, C26A, G28U, G30U, U31A
DNA 1: CAATCTGAATTCCGGTCTCCC
DNA 2: TGGTGGCTACGACGGGATT
B14: CGAUGUA (DNA:RNA)
RNA: B1 RNA with U25C, C26G, U27A, G28U, G30U, U31A
DNA 1: CAATCTGAATTCCGGTCTCCC
DNA 2: TGGTGGCTACGACGGGATT
B15: CUAUGUA (DNA:RNA)
RNA: B1 RNA with U25C, C26U, U27A, G28U, G30U, U31A
DNA 1: CAATCTGAATTCCGGTCTCCC
DNA 2: TGGTGGCTACGACGGGATT
B16: GCAUAUA (DNA:RNA)
RNA: B1 RNA with U25G, U27A, G28U, G29A, G30U, U31A
DNA 1: CAATCTGAATTCCGGTCTCCC
DNA 2: TGGTGGCTACGACGGGATT
B17: GAAUGUA (DNA:RNA)
RNA: B1 RNA with U25G, C26A, U27A, G28U, G30U, U31A
DNA 1: CAATCTGAATTCCGGTCTCCC
DNA 2: TGGTGGCTACGACGGGATT
B18: GCAUGUA (DNA:RNA)
RNA: B1 RNA with U25G, U27A, G28U, G30U, U31A
DNA 1: CAATCTGAATTCCGGTCTCCC
DNA 2: TGGTGGCTACGACGGGATT
B19: GUUUGUA (DNA:RNA)
RNA: B1 RNA with U25G, C26U, G28U, G30U, U31A
DNA 1: CAATCTGAATTCCGGTCTCCC
DNA 2: TGGTGGCTACGACGGGATT
B20: CGUUGUA (DNA:RNA)
RNA: B1 RNA with U25C, C26G, G28U, G30U, U31A
DNA 1: CAATCTGAATTCCGGTCTCCC
DNA 2: TGGTGGCTACGACGGGATT
B21: ACAUGUA (DNA:RNA)
RNA: B1 RNA with U25A, U27A, G28U, G30U, U31A
DNA 1: CAATCTGAATTCCGGTCTCCC
DNA 2: TGGTGGCTACGACGGGATT
B22: AGACUAU (DNA:RNA)
RNA: B1 RNA with U25A, C26G, U27A, G28C, G29U, G30A
DNA 1: CAATCTGAATTCCGGTCTCCC
DNA 2: TGGTGGCTACGACGGGATT
B23: CGUCGCC (DNA:RNA)
RNA: B1 RNA with U25C, C26G, G28C, G30C, U31C
DNA 1: CAATCTGAATTCCGGTCTCCC
DNA 2: TGGTGGCTACGACGGGATT
B24: UCACCUC (DNA:RNA)
RNA: B1 RNA with U27A, G28C, G29C, G30U, U31C
DNA 1: CAATCTGAATTCCGGTCTCCC
DNA 2: TGGTGGCTACGACGGGATT
B25: AAAAUUC (DNA:RNA)
RNA: GGGAGACCGGAAUUCAGAUUGUCCAAAAUUCUUAAAUCCCGUCGUAGCCACCA
DNA 1: CAATCTGAATTCCGGTCTCCC
DNA 2: TGGTGGCTACGACGGGATT
B26: AGAAUGG (DNA:RNA)
RNA: B25 RNA with A26G, U30G, C31G
DNA 1: CAATCTGAATTCCGGTCTCCC
DNA 2: TGGTGGCTACGACGGGATT
B27: GGAAUGG (DNA:RNA)
RNA: B25 RNA with A25G, A26G, U30G, C31G
DNA 1: CAATCTGAATTCCGGTCTCCC
DNA 2: TGGTGGCTACGACGGGATT
B28: CGUAUGG (DNA:RNA)
RNA: B25 RNA with A25C, A26G, A27U, U30G, C31G
DNA 1: CAATCTGAATTCCGGTCTCCC
DNA 2: TGGTGGCTACGACGGGATT
B29: AGAAUUG (DNA:RNA)
RNA: B25 RNA with A26G, C31G
DNA 1: CAATCTGAATTCCGGTCTCCC
DNA 2: TGGTGGCTACGACGGGATT
B30: GUUAUGG (DNA:RNA)
RNA: B25 RNA with A25G, A26U, A27U, U30G, C31G
DNA 1: CAATCTGAATTCCGGTCTCCC
DNA 2: TGGTGGCTACGACGGGATT
B31: GUAAUGG (DNA:RNA)
RNA: B25 RNA with A25G, A26U, U30G, C31G
DNA 1: CAATCTGAATTCCGGTCTCCC
DNA 2: TGGTGGCTACGACGGGATT
B32: GGUAUGG (DNA:RNA)
RNA: B25 RNA with A25G, A26G, A27U, U30G, C31G
DNA 1: CAATCTGAATTCCGGTCTCCC
DNA 2: TGGTGGCTACGACGGGATT
B33: AGAUUGG (DNA:RNA)
RNA: B25 RNA with A26G, A28U, U30G, C31G
DNA 1: CAATCTGAATTCCGGTCTCCC
DNA 2: TGGTGGCTACGACGGGATT
B34: GUAUGGU (DNA:RNA)
RNA: B1 RNA with U25G, C26U, U27A, G28U
DNA 1: CAATCTGAATTCCGGTCTCCC
DNA 2: TGGTGGCTACGACGGGATT
B35: CGAAUGG (DNA:RNA)
RNA: B25 RNA with A25C, A26G, U30G, C31G
DNA 1: CAATCTGAATTCCGGTCTCCC
DNA 2: TGGTGGCTACGACGGGATT
B36: GAAAUGG (DNA:RNA)
RNA: B25 RNA with A25G, U30G, C31G
DNA 1: CAATCTGAATTCCGGTCTCCC
DNA 2: TGGTGGCTACGACGGGATT
B37: GAAUGGG (DNA:RNA)
RNA: B25 RNA with A25G, A28U, U29G, U30G, C31G
DNA 1: CAATCTGAATTCCGGTCTCCC
DNA 2: TGGTGGCTACGACGGGATT

Target: T1, RBFOX1 RRM RbFoxmut (Fox-RRM*) (Homo sapiens, UniProt Q9NWB1 109-208, R118D;E147R;N151S;E152T)
T1 sequence: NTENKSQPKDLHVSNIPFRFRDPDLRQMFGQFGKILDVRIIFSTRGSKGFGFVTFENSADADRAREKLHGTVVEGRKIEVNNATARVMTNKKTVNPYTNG
Assay: EMSA; HiTS-Eq, 1 nM pool, 10 min; buffer printed only for the single-RNA assays: 10 mM Tris pH 7.5, 150 mM NaCl, 3.4 mM EDTA, 0.001% NP-40, 30 C
Details: tags: His6 N-terminal (pET28a); label: 5' 32P
Procedure, shortened: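 Relative association constants, normalised to the cognate motif, were derived by comparing read counts of each RNA species with those of the control reaction. The RNA sequenced was the free fraction, separated by 8% native PAGE after a 10 min equilibration in 50 µL of 1 nM 5′-radiolabelled RNA (7 randomized nucleotides) with increasing concentrations of purified wild-type or mutant RbFox RRM.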

Q: Which binding signal does the source give for B1 here?
A: 0.0963 KA relative to UGCAUGU

Q: Which binding signal does the source give for B2 here?
A: 0.283 KA relative to UGCAUGU

Q: With B3 as the binder, how does the binding signal read?
A: 0.116 KA relative to UGCAUGU

Q: How did the binding signal turn out when B4 was run?
A: 0.0425 KA relative to UGCAUGU

Q: How did the binding signal turn out when B5 was run?
A: 0.111 KA relative to UGCAUGU

Q: How did the binding signal turn out when B6 was run?
A: 0.0516 KA relative to UGCAUGU

Q: For B7, which binding signal is on record?
A: 0.0289 KA relative to UGCAUGU

Q: How did the binding signal turn out when B8 was run?
A: 0.053 KA relative to UGCAUGU

Q: How did the binding signal turn out when B9 was run?
A: 0.1 KA relative to UGCAUGU

Q: Which binding signal does the source give for B10 here?
A: 0.63 KA relative to UGCAUGU

Q: For B11, which binding signal is on record?
A: 0.12 KA relative to UGCAUGU

Q: Which binding signal does the source give for B12 here?
A: 0.285 KA relative to UGCAUGU

Q: How did the binding signal turn out when B13 was run?
A: 0.284 KA relative to UGCAUGU

Q: For B14, which binding signal is on record?
A: 0.202 KA relative to UGCAUGU

Q: How did the binding signal turn out when B15 was run?
A: 0.198 KA relative to UGCAUGU

Q: Which binding signal does the source give for B16 here?
A: 0.169 KA relative to UGCAUGU

Q: B17 was tested. Which binding signal did it give?
A: 1.18 KA relative to UGCAUGU

Q: For B18, which binding signal is on record?
A: 1.04 KA relative to UGCAUGU

Q: For B19, which binding signal is on record?
A: 0.446 KA relative to UGCAUGU

Q: Which binding signal does the source give for B20 here?
A: 0.258 KA relative to UGCAUGU

Q: Which binding signal does the source give for B21 here?
A: 0.2 KA relative to UGCAUGU

Q: Which binding signal does the source give for B22 here?
A: 0.0902 KA relative to UGCAUGU

Q: Which binding signal does the source give for B23 here?
A: 0.0841 KA relative to UGCAUGU

Q: B24 was tested. Which binding signal did it give?
A: 0.0699 KA relative to UGCAUGU

Q: Which binding signal does the source give for B25 here?
A: 0.0842 KA relative to UGCAUGU

Q: With B26 as the binder, how does the binding signal read?
A: 0.541 KA relative to UGCAUGU

Q: For B27, which binding signal is on record?
A: 0.724 KA relative to UGCAUGU

Q: With B28 as the binder, how does the binding signal read?
A: 0.261 KA relative to UGCAUGU

Q: With B29 as the binder, how does the binding signal read?
A: 0.129 KA relative to UGCAUGU

Q: How did the binding signal turn out when B30 was run?
A: 0.123 KA relative to UGCAUGU

Q: For B31, which binding signal is on record?
A: 0.0836 KA relative to UGCAUGU

Q: How did the binding signal turn out when B32 was run?
A: 0.419 KA relative to UGCAUGU

Q: With B33 as the binder, how does the binding signal read?
A: 0.125 KA relative to UGCAUGU

Q: With B34 as the binder, how does the binding signal read?
A: 0.325 KA relative to UGCAUGU

Q: With B35 as the binder, how does the binding signal read?
A: 0.72 KA relative to UGCAUGU

Q: With B36 as the binder, how does the binding signal read?
A: 0.0639 KA relative to UGCAUGU

Q: Which binding signal does the source give for B37 here?
A: 0.21 KA relative to UGCAUGU
